Drawing on PubChem BioAssay (NCATS), this text covers Potency and max response for 14 molecules.

Structures are written as SMILES. Results filed as inconclusive are left out. Values without a mark were called inactive. Active and inactive are the calls of the source. Unless noted, calls come from the whole dose curve; as a rule, active = well fitted curve in the direction sought with a large enough effect; inconclusive = small, poorly fitted or top-dose-only effect, or another doubt; inactive = no such curve, though single readings can be large; an effect the other way counts as inactive or inconclusive.

The target in test [1] is Calcium and integrin-binding protein 1 (Homo sapiens) (UniProt Q99828). Nature of the test: Primary qHTS for Identification of Calcium Integrin Binding Protein 1 (CIB1) Competitor (AID 1508620). Note: top concentration of the series differs between compounds; % is set by controls: 0 for no effect and ±100 for the full control effect. The method in brief: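 Fluorescence polarization competition: GST-tagged CIB1 (1 uM final) preincubated with compound 15 min at room temperature, then FITC-labelled alphaIIb peptide (100 nM final) added. After 15 min at room temperature, polarization read at Ex 480/Em 540.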
Calcium and integrin-binding protein 1 (Homo sapiens), sequence (Q99828 whole entry, looked up): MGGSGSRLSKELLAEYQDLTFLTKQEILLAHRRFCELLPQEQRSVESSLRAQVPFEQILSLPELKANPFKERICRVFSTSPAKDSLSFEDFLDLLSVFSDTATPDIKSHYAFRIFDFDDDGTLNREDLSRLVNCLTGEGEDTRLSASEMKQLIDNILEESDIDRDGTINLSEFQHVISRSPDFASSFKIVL
(Quantitative high-throughput screening tests each substance at several concentrations.)

Test [2] is described as follows: Primary qHTS for small molecule stabilizers of the endoplasmic reticulum resident proteome: Secreted ER Calcium Modulated Protein (SERCaMP) assay (AID 1508630). Note: % is set by controls: 0 for no effect and ±100 for the full control effect. The method in brief:
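The SH-SY5Y reporter protocol was run at 3 concentrations up to 38.3 uM (primary) or 11 concentrations (follow-up): 16 h compound, 100 nM thapsigargin for 4 h, then extracellular luciferase luminescence.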

Test [3] in a line: A High-Content qHTS Against Drug Library for the Identification of Small Molecules that Inhibit DYT1 Early Onset Primary Dystonia-Associated Cell Pathology (AID 1645839; calls by dose curve; note: series mostly up to about 46 µM). The method in brief: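 Cells were seeded and left for 24 h, then dosed with compound alongside tetracycline induction of mutant EGFP-TorsinA. They were incubated for 48 h, fixed in 4% paraformaldehyde, permeabilized and imaged for mislocalization (%pathology) and cell count.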

The target of test [4] is Cytochrome P450 2D6 (Homo sapiens) (UniProt P10635). Kind of test: Cytochrome P450 family 2 subfamily D member 6 (CYP2D6) small molecule antagonists: luciferase biochemical (cell-free) qHTS assay (AID 1645840; active = well fitted curve in the direction sought with a large enough effect in the repeat runs; an effect the other way counts as inactive or inconclusive; note: nearly all actives have a fitted effect of over 55% in size; note: potency is the fitted concentration of half-maximal effect). The method in brief:
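P450-Glo CYP2D6 system: proluciferin substrate converted by enzyme to luciferin, read by luminescence proportional to activity. Enzyme-substrate mix with compound 10 min at room temperature, then NADPH regeneration 1 h before detection reagent.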

In test [5] the target is Cytochrome P450 3A4 (Homo sapiens) (UniProt P08684). Kind of test: Cytochrome P450 family 3 subfamily A member 4 (CYP3A4) small molecule antagonists: luciferase qHTS assay (AID 1645841; active = well fitted curve in the direction sought with a large enough effect in the repeat runs; an effect the other way counts as inactive or inconclusive; note: nearly all actives have a fitted effect of over 45% in size). The method in brief: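 P450-Glo CYP3A4 enzyme with proluciferin substrate preincubated 10 min with compound at room temperature, then NADPH regeneration 1 h. Luciferin detection reagent added for 20 min; luminescence recorded. Ketoconazole positive control.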
Cytochrome P450 3A4 (Homo sapiens), sequence (P08684 whole entry, looked up): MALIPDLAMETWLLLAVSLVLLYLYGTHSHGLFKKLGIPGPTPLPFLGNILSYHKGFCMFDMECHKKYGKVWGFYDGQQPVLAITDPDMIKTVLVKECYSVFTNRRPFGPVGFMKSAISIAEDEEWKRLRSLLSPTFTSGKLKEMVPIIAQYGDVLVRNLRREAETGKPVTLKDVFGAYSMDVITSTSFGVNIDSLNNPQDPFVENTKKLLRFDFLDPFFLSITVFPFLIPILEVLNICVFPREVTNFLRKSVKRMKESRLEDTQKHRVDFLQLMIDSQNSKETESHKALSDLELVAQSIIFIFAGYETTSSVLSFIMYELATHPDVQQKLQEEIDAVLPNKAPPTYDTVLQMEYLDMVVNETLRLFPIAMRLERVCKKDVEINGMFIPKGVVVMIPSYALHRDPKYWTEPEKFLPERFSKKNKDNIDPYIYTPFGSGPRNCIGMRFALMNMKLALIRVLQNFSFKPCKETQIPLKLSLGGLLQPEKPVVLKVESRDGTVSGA

The target of test [6] is Cytochrome P450 2C9 (Homo sapiens) (UniProt P11712). Nature of the test: Cytochrome P450 family 2 subfamily C member 9 (CYP2C9) small molecule antagonists: luciferase biochemical (cell-free) qHTS assay (AID 1645842; active = well fitted curve in the direction sought with a large enough effect in the repeat runs; an effect the other way counts as inactive or inconclusive; note: series mostly up to about 57 µM; % is set by controls: 0 for no effect and ±100 for the full control effect; nearly all actives have a fitted effect of over 55% in size). The method in brief: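 P450-Glo CYP2C9 system: proluciferin substrate with enzyme in mix containing 0.4% BSA, 10 min at room temperature, then NADPH regeneration solution added and incubated 1 h at 37C. Detection reagent stopped reaction; luminescence read after 20 min as RLU.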
Cytochrome P450 2C9 (Homo sapiens), sequence (P11712 whole entry, looked up): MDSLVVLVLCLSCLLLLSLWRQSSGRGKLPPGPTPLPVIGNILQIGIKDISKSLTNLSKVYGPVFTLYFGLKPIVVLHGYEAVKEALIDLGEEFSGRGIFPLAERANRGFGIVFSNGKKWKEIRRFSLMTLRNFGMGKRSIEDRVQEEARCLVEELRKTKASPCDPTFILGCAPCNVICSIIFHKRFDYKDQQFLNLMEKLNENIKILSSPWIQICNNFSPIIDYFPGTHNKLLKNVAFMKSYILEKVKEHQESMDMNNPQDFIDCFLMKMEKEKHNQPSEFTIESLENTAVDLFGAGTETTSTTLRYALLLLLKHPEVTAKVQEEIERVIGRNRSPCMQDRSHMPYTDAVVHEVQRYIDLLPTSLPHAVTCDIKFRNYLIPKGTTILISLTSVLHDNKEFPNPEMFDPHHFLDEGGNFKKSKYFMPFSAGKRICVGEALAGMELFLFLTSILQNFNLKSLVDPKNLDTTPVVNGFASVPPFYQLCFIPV

Test [7] can be described thus: Counterscreen qHTS for small molecule stabilizers of the endoplasmic reticulum resident proteome: GLuc-NoTag assay (AID 1508627).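 Note: SH-SY5Y cells given compound then 100 nM thapsigargin to empty ER calcium; series mostly up to about 76 µM; 0% = thapsigargin alone and -100% = DMSO vehicle control.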 The method in brief:
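Counterscreen line: SH-SY5Y-GLuc-NoTag. Seed, 5 h; compound, 19 h; thapsigargin 100 nM, 4 h; 37C/5% CO2. Readout: secreted GLuc luminescence, coelenterazine 0.07x final, no lysis.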

Test [8] is described as follows: Confirmatory qHTS for small molecule stabilizers of the endoplasmic reticulum resident proteome: Secreted ER Calcium Modulated Protein (SERCaMP) assay (AID 1508628). Note: series mostly up to about 76 µM; % is set by controls: 0 for no effect and ±100 for the full control effect; nearly all actives have a fitted effect of over 40% in size. The method in brief:
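GLuc-SERCaMP-expressing SH-SY5Y cells, pretreated 16 h with compound, are challenged with thapsigargin to empty ER calcium stores; after 4 h, coelenterazine is added directly to the medium and luminescence is imaged.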

The nature of test [9]: Cell Viability qHTS for small molecule stabilizers of the endoplasmic reticulum resident proteome (AID 1508629).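 Note: compound exposure about 46 h in total before the viability read; % is set by controls: 0 for no effect and ±100 for the full control effect.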 To be noted: cell viability counter-screen, 100 nM thapsigargin for final 4 h. An excerpt:
Assay Provider: Brandon K. Harvey Ph.D.
National Institute on Drug Abuse, National Institutes of Health, Baltimore, MD
Endoplasmic reticulum (ER) dysregulation is associated with human pathologies including neurodegenerative, cardiovascular, muscular, and diabetic conditions. Maintenance of ER calcium is critical for functions of the ER and its depletion can lead to loss of ER resident proteins, in a process termed exodosis. Therapeutic compounds capable of attenuating the redistribution of ER proteins under pathological conditions may slow or stop disease progression. To identify such compounds, we performed a quantitative high-throughput screen (qHTS) using the SERCaMP assay, which monitors secretion of ER resident proteins triggered by calcium depletion.
SERCaMP was initially developed as a reporter of ER calcium homeostasis using a Gaussia luciferase with a modified signal peptide and carboxy-terminus (GLuc-SERCaMP), modifications that confer secretion of the reporter in response to ER calcium depletion (Henderson et al., 2014). The assay was used to screen 9,501 compounds, including a collection of drugs approved by the FDA (US), EMA (EU), NHI (Japan), and HC (Canada) regulatory agencies (Huang et al., 2011). Since the SERCaMP reporter reflects the exodosis phenomenon (Trychta et al., 2018a), compounds identified in the screen have the potential to prevent exodosis by different mechanisms such as stabilizing ER calcium or augmenting ERS retrieval.
1. Henderson, M.J., Wires, E.S., Trychta, K.A., Richie, C.T., and Harvey, B.K. (2014). SERCaMP: a carboxy-terminal protein modification that enables monitoring of ER calcium homeostasis. Mol Biol Cell 25, 2828-2839.
2. Huang, R., Southall, N., Wang, Y., Yasgar, A., Shinn, P., Jadhav, A., Nguyen, D.T., and Austin, C.P. (2011). The NCGC pharmaceutical collection: a comprehensive resource of clinically approved drugs enabling repurposing and chemical genomics. Sci Transl Med 3, 80ps16.
3. Trychta, K.A., Back, S., Henderson, M.J., and Harvey, B.K. (2018a). KDEL Receptors Are Differentially Regulated to Maintain the ER Proteome under Calcium Deficiency. Cell Rep 25, 1829-1840 e1826.
SEQUENCE No. (1, 2, 3, etc.); […] (e.g., Cells, Incubation, Reagent, etc.); VALUE and DESCRIPTION.
1; Reagent; 5 uL; 1000 SH-SY5Y cells per wells
3; Compound; 23 nL; Control inhibitor / compound library
5; Reagent; 100 nM; Thapsigargin
7; Reagent; 5 uL; CellTiter-Glo (Promega)
8; Time; 10 min; room temperature
9; Detection; Luminescence; ViewLux imaging system
NOTES (numbers refer to sequence above)
1; SH-SY5Y human neuroblastoma cells stably expressing GLuc-SERCaMP (SH-SY5Y-GLuc-ASARTDL) cells were seeded in 1,536 well white tissue culture treated plates (Corning, Cat# 7464) in DMEM-high glucose-sodium pyruvate (ThermoFisher Scientific, Cat #10569) supplemented with 10% bovine growth serum (Hyclone), 10 U/ml penicillin (Gibco), 10 ug/ml streptomycin (Gibco), and 20 mM HEPES.
2; Assay plates were incubated for 5 hr at 37C in a humidified incubator containing 5% CO2.
3; qHTS libraries (23 nl, final concentrations of 1.53 uM, 7.67 uM, 38.3 uM) or controls (neutral control: DMSO, positive control: dantrolene) were added using a Kalypsis pin-tool Robotic System equipped with 1536 pinheads.
4; Cells were then incubated for 42 hours at 37C, 5% CO2. […]
7; Cell viability was measured using the CellTiter-Glo Luminescent Cell Viability Assay (Promega). […]
9; Luminescence was measured using a ViewLux CCD imaging system (Perkin Elmer) equipped with clear filters.

Cytochrome P450 2D6 (Homo sapiens), sequence (P10635 whole entry, looked up): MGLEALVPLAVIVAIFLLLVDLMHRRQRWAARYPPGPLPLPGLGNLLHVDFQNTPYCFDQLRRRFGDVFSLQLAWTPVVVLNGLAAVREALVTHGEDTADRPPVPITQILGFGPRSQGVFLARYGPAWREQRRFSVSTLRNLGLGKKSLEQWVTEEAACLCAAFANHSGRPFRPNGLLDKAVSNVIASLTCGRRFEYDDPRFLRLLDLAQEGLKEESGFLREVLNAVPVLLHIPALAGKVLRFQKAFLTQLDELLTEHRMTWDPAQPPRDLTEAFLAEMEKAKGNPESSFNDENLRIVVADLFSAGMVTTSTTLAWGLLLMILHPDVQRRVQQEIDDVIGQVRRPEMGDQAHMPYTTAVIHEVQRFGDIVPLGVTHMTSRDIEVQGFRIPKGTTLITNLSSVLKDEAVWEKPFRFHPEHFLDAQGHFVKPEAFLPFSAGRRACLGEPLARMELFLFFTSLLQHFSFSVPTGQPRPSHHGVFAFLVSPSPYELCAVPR

Take `O=C(O)CCC(=O)Nc1ccc(S(=O)(=O)Nc2nccs2)cc1`: the Potency entry in test [1], in test [2] and in [3] was “inactive” throughout.
For `CC[C@H](c1ccc(O)cc1)[C@@H](CC)c1ccc(O)cc1`, the Potency result in test [1] and in [2] was “inactive” throughout.
As for `Cc1cn([C@H]2C[C@H](F)[C@@H](CO)O2)c(=O)[nH]c1=O`, the Potency result in test [1], in test [2], in test [3], in test [4], in test [5] and in test [6] was “inactive” each time.
Turning to `CN1CCC(OC(c2ccccc2)c2ccccc2)CC1`, the Potency entry in [1], in test [7] and in test [8] was “inactive” in each case. Further, the max response in [9] is 7.61%.
As for `CC(CNC1CCCCC1)OC(=O)c1ccccc1` (stereo unspecified), the Potency result in test [1], in test [2] and in test [3] was “inactive” each time.
As to `NC(=O)n1c(O)c(C(=O)c2cccs2)c2cc(Cl)ccc21`, the Potency entry in test [1] and in test [2] was “inactive” each time.
Take `Cc1ccccc1OCC(O)CO` (stereo unspecified): the Potency result in [1], in test [2] and in [3] was “inactive” each time.
For the molecule `CN(Cc1ccc(C(C)(C)C)cc1)Cc1cccc2ccccc12`, the Potency entry in [1], in [2] and in test [3] was “inactive” in each case. In addition, the Potency in test [4] was 123 nM (active).
As to `O=C1C(=O)c2ccccc2C(O)=C1C1CCC(c2ccc(Cl)cc2)CC1` (stereo unspecified), the Potency result in test [1], in [2], in [3], in test [4], in test [5] and in test [6] was “inactive” throughout.
As for `O=S(c1cc(Cl)cc(Cl)c1O)c1cc(Cl)cc(Cl)c1O`, the Potency result in test [1] and in test [2] was “inactive” in each case.
Regarding `Nc1nc(-c2ccccc2)c(Br)c(=O)[nH]1`, the Potency result in [1], in test [2], in [3], in test [4], in test [5] and in test [6] was “inactive” in each case.
In the case of `COc1ccc(C(=O)c2ccccc2)c(O)c1`, the Potency result in test [1], in test [2], in [3] and in test [4] was “inactive” in each case.
In the case of `CCNC(=O)NCc1cccc(Cl)c1`, the Potency result in test [1], in test [2], in test [3], in test [4] and in test [6] was “inactive” throughout.
As for `NS(=O)(=O)Cc1noc2ccccc12`, the Potency entry in test [1], in [2], in [3], in test [4], in test [5] and in test [6] was “inactive” in each case.
